Screens: PubChem BioAssay, National Center for Advancing Translational Sciences (NCATS)
Rows were chosen to be rich in hits. Some 2.4% of all compounds tested hit in one or more screens of this group.
D2 antagonist = antagonizes the human D2 dopamine receptor. P14416. HEK293 TREx D2 cells, calcium flux, dopamine EC80. inhibition, % at 10 µM. 2% of 340,000 active. AID 485344; in the data active = inhibition above about 30%; inactive = below that, where a call was filed; note: 0% is about no effect
Target sequence (P14416 whole entry, looked up): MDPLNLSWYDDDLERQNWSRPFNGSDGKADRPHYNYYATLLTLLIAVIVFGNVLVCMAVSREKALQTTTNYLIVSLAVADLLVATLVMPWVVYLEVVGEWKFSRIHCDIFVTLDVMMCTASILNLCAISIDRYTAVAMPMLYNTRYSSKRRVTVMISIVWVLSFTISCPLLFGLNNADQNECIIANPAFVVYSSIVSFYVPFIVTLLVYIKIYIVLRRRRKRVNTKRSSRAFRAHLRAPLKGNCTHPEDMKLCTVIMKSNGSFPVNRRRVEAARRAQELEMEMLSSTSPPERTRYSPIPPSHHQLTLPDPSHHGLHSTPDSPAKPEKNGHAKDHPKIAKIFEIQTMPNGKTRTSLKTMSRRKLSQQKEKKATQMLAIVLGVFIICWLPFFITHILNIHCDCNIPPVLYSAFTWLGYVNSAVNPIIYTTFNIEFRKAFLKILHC
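Antagonism is scored as inhibition of an EC80 dopamine-evoked calcium signal in a force-coupled, tetracycline-inducible HEK293 T-REx D2 line, with compound present 180 s before agonist.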
D2 ag-1 = D2 dopamine receptor (human) agonism; P14416; HEK293 T-REx D2 cells, calcium flux agonist mode; activation, % at 2 µM; 0.53% of 340,000 active; AID 485358;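 active = activation over 3 SD above normal in the single-dose calcium agonist read, cut at about 30% in these data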; note: 0% is about no effect
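Calcium-flux readout, 1 cycle/sec over 180 s following compound pin transfer, in inducible HEK293 Trex D2 cells (force-coupled); dopamine controls included. Positive calcium responses during this window marked compounds as potential agonists.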
D2 PAM-1 = positive allosteric modulators of human D2 dopamine receptor; potentiation, % (test concentration not listed); 0.23% of 360,000 active; DiscoveRx D2 beta-arrestin cells, luminescence, 90 min; 100% = 57 uM dopamine signal; in the data active = potentiation above about 50%
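D2 cells co-treated with compound plus 50 nM dopamine (EC20) for 90 min at 37 deg C to detect potentiation. Beta-arrestin recruitment was read as enzyme-fragment luminescence after 1 h at ambient temperature. Full response was set by 57 uM dopamine.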
D2 PAM-2 = positively modulates the human D2 dopamine receptor allosterically; HEK293 T-REx D2, calcium flux, EC20 dopamine potentiation; 0.34% of 340,000 active; P14416; potentiation, % at 10 µM;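 active = potentiation over 3 SD above the plate norm, cut at about 30% in these data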; note: 0% is about no effect
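Tetracycline-induced HEK293 T-REx cells force-coupled to calcium signalling expressed D2; compounds were pin-added after a 10 s baseline, read kinetically 180 s, then an EC20 dopamine challenge followed with a further 180 s calcium read.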
D2 ag-2 = human D2 receptor agonism in beta-arrestin assay; P14416; DiscoveRx PathHunter D2 beta-arrestin, luminescence, 90 min; 100% = 57 uM dopamine signal; activation, % (concentration not given with the values); 0.084% of 360,000 active; in the data active = activation above about 40%
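DiscoveRx PathHunter D2 beta-arrestin cells (2,100/well) attached overnight, then compound-stimulated 90 min at 37 C in HBSS/10 mM HEPES/0.1% Tween-20 buffer; beta-galactosidase complementation read by luminescence after 1 h at ambient temperature. Dopamine 57 uM final (EC100) as control.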
D3 ag = confirmation of human D3 dopamine receptor agonists, beta-arrestin; shares compounds with D2 ag-1; Potency, µM (titrated, usually from 76.9 µM), inactives show at the highest dose activation, usual class: activators; DiscoveRx D3 beta-arrestin cells, luminescence, 90 min; 4% of 2,300 active; AID 720506;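 note: potency is the fitted concentration of half-maximal effect; 100% = dopamine control response; nearly all actives have a fitted effect of over 70% in size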
D2 ag-3 = D2 receptor agonism, beta-arrestin counterscreen; AID 720507; 5.9% of 2,300 active; shares compounds with D2 ag-1; DiscoveRx PathHunter D2 beta-arrestin, luminescence, 90 min; response scale: percent relative to full dopamine signal; Potency, µM (top dose mostly 76.9 µM), for the others: top-dose activation, usual class: activators; note: potency is the fitted concentration of half-maximal effect; % of control where 0% means no effect; nearly all actives have a fitted effect of over 70% in size
The depositor's hits bear a star; ? = inconclusive; nt = no result shown. Unless noted, calls come from the whole dose curve; as a rule, active = well fitted activation curve with a large enough effect; inconclusive = small, poorly fitted or top-dose-only effect; inactive = flat fitted curve, though single readings scatter.

SMILES	D2 antagonist	D2 ag-1	D2 PAM-1	D2 PAM-2	D2 ag-2	others
CCNc1nc(NCc2ccc(F)cc2)c2cnn(C)c2n1	nt	1.2	nt	-5.7	nt
CCOc1ccc(CCNC(=O)c2nn(C)c3c2CSc2ccc(C)cc2-3)cc1OCC	nt	nt	nt	0.5	nt
CC(=O)c1ccc(OCC(O)CN2CCc3ccccc3C2)cc1 (stereo not drawn)	0.3	43.2*	-17.3	-42.4	0.9	D3 ag=-11.3%;D2 ag-3=-4.1%
C[C@@H]1CN([C@@H](C)CO)S(=O)(=O)c2ccc(Br)cc2O[C@H]1CN(C)C(=O)Nc1ccc(C(F)(F)F)cc1	nt	nt	2.6	nt	-1.7
OCc1cnc(SCc2cccc(F)c2)n1Cc1ccc(F)cc1	nt	-0.6	nt	-6.6	nt
CCCCCCc1cc2cc(S(=O)(=O)c3ccc(F)cc3)c(=O)oc2cc1O	16.0	23.3	11.1	10.9	3.3
CC1(C(=O)N/N=C/c2ccc3c(c2)OCO3)CC1(Br)Br (stereo not drawn)	16.3	1.1	0.8	12.1	-3.0
CC1CCCCC1NC(=O)CN1C(=O)NC(C)(c2cccc(Br)c2)C1=O (stereo not drawn)	12.5	0.3	-6.9	-7.9	-3.9
O=C(CN1CCSc2ccccc21)NCc1ccccc1F	nt	-1.3	nt	-14.3	nt
O=C(CS(=O)(=O)c1ccc(Cl)cc1)Nc1nc2ccc(Br)cc2s1	nt	-3.7	nt	0.1	nt
O=C1C2CCCCN2C(=O)N1CCCN1CCN(c2ccc(F)cc2)CC1 (stereo not drawn)	-11.9	0.8	-22.3	-9.8	-1.2
COc1ccc(S(=O)(=O)NCC(c2ccc3c(c2)OCO3)N2CCN(c3ccccc3)CC2)cc1 (stereo not drawn)	72.8*	66.1*	28.1	-26.3	?	D3 ag=15.9%;D2 ag-3=11.2µM*
CC(=O)N1CCN(S(=O)(=O)c2cccc(C(=O)OCC(=O)N(CCC#N)c3ccc(F)cc3)c2)CC1	6.7	-0.2	-4.0	13.8	-2.9	D3 ag=-7.5%;D2 ag-3=-4.4%
COc1cc(NC(=O)c2nc3cc(C)c(C)cc3n(C)c2=O)cc(OC)c1OC	nt	0.9	nt	16.0	nt
O=C(Nc1ccc(O)c2c(=O)cc(-c3ccccc3Cl)oc12)c1cccc(Cl)c1	23.5	0.1	-7.7	1.5	-2.7
CCN(CCN(C)C)C(=O)C1CCN(S(=O)(=O)c2c(C)noc2/C=C/c2ccccc2F)CC1	-8.0	0.9	-3.3	-12.8	-2.7
O=C(CN1CCCCC1)Nc1ccc(C(F)(F)F)cc1Cl	-28.7	-0.6	1.0	-1.4	-2.1
O=C(/C=C/c1ccco1)Nc1ccc(Cl)c(-c2nc3cc(Cl)ccc3o2)c1	nt	-0.5	nt	-5.4	nt
CN(CCCC(=O)Nc1ccc(OC(F)F)cc1)S(=O)(=O)c1ccc(F)cc1	-11.5	-1.9	-3.0	18.9	-0.5
Cc1nc2ccc(Cl)cc2n1C	nt	nt	-4.5	nt	0.2
CCCCn1c(N)c(N(CCOC)C(=O)Cn2c(=O)cnc3ccccc32)c(=O)[nH]c1=O	-6.7	1.3	-5.8	0.2	7.8	D3 ag=-4.0%;D2 ag-3=-3.0%
COc1ccccc1N1CCN(C(CNS(=O)(=O)c2ccccc2)c2ccccc2)CC1 (stereo not drawn)	19.8	7.3	-32.5	-15.1	-0.6	D3 ag=-7.2%;D2 ag-3=-1.4%
Cc1cccc(C(=O)NCC(=O)N2CC=C(c3ccccc3)CC2)c1	-0.1	-0.2	1.1	-5.1	1.3	D3 ag=-0.7%;D2 ag-3=-0.9%
CCOC(=O)c1c(C)[nH]c(C)c1C(=O)Cn1nnc(-c2ccccc2C)n1	28.5	28.1	4.5	-7.5	0.5	D3 ag=-0.8%;D2 ag-3=14.9%
CN(C)S(=O)(=O)c1cc(NC(=O)CN2CCN(c3ccc(O)cc3)CC2)ccc1Cl	0.7	13.1	-15.8	-18.1	11.3
CCOC(=O)C1CCCN(C(=O)CNC(=O)c2nn(-c3ccc(OC)c(Cl)c3)c(=O)c3ccccc23)C1 (stereo not drawn)	-14.8	0.3	11.1	3.0	-1.3
